The panel holds about 83,000 compounds, 20% with a hit somewhere; the sample as a whole holds those more often.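 Cells were grown in 96-well plates and exposed to the test compound at a single concentration for 48 hours; results are reported as percent growth, with values below 10 considered active.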 Values without a mark were called inactive. Calls of active or inactive are those of the source.
What was measured:
Assay in all cases: NCI-60 one-dose screen, 48 h (100 = growth as untreated, 0 = no growth, -100 = all killed)
Settings in all cases: 10 µM unless noted
NCI-H23 lung = system: NCI-H23 lung
NCI-H226 lung = system: NCI-H226 lung
NCI-H322M lung = system: NCI-H322M lung
HOP-62 NSCLC = system: HOP-62 NSCLC
NCI-H460 lung = system: NCI-H460 lung
HOP-92 NSCLC = system: HOP-92 NSCLC
NCI-H522 lung = system: NCI-H522 lung
A549/ATCC NSCLC = system: A549/ATCC NSCLC
786-0 renal = system: 786-0 renal
COLO 205 colon = system: COLO 205 colon
DU-145 prostate = system: DU-145 prostate
K-562 leukemia = system: K-562 leukemia
MALME-3M melanoma = system: MALME-3M melanoma
MDA-MB-231 breast = system: MDA-MB-231 breast
RXF 393 renal = system: RXF 393 renal
SF-268 CNS = system: SF-268 CNS
SF-295 CNS = system: SF-295 CNS
SF-539 CNS = system: SF-539 CNS
M14 melanoma = system: M14 melanoma
UACC-257 melanoma = system: UACC-257 melanoma

| Compound | growth (NCI-H23 lung) | growth (NCI-H226 lung) | growth (NCI-H322M lung) | growth (HOP-62 NSCLC) | growth (NCI-H460 lung) | growth (HOP-92 NSCLC) | growth (NCI-H522 lung) | growth (A549/ATCC NSCLC) | growth (786-0 renal) | growth (COLO 205 colon) | growth (DU-145 prostate) | growth (K-562 leukemia) | growth (MALME-3M melanoma) | growth (MDA-MB-231 breast) | growth (RXF 393 renal) | growth (SF-268 CNS) | growth (SF-295 CNS) | growth (SF-539 CNS) | growth (M14 melanoma) | growth (UACC-257 melanoma) |
| --- | --- | --- | --- | --- | --- | --- | --- | --- | --- | --- | --- | --- | --- | --- | --- | --- | --- | --- | --- | --- |
| Cn1c2ccccc2c2c3c(c4c5cccnc5[nH]c4c21)C(=O)N(O)C3=O | 15.1% | 74.3% | 62.6% | 15.3% | 14.7% | 78.9% | 47.6% | 62.3% | 36.6% | 22.4% | 26.5% | 29.8% | 58.2% | 68.8% | 59.5% | 38.2% | 37.6% | 16.6% | 20.5% |  |
| Nc1c(C(=O)Nc2c(Cl)cccc2Cl)sc2nc3c(cc12)CCCC3 | 84.1% | 91.4% | 94% | 50.1% | 66.4% | 89.2% | 62.8% | 66.5% | 103% | 70.3% | 88.4% | 14.8% | 59.2% | 82.5% | 87.9% | 80.9% | 75.8% | 75.8% | 46.6% |  |
| CC(=O)O[C@@H]1CCN2C(=O)N(C)c3ccccc3[C@@H]2C1 | 98.7% | 109% | 108% | 104% | 104% | 111% | 96.4% | 95% | 101% | 114% | 121% | 93.5% | 94.7% | 111% | 115% | 113% | 88.9% | 97.7% | 101% |  |
| O=C(O[C@@H]1Cc2c(O)cc(O)cc2O[C@@H]1c1cc(O)c(O)c(O)c1)c1cc(O)c2c(c1)OCO2 | 92.6% | 93% | 107% | 98.5% | 105% | 95.1% | 83.3% | 82.5% | 94.4% | 104% | 99.7% | 91% | 108% | 101% | 111% | 97% | 103% | 108% | 91.9% | 83% |
| COc1cccc(-c2nn(-c3ccccc3)cc2-c2ccnc(NCCCNS(=O)(=O)c3cccc(F)c3)c2)c1 | 30.2% | 21.7% | 53.9% | 54.1% | 24.5% | 6.39% (active) | 9.36% (active) | 27.4% | 31.6% | 11.9% | 53.6% | 6.28% (active) | 35.1% | 5.9% (active) | 15.8% | 46.8% | 7.99% (active) | 51.9% | 21% |  |
| CSc1ccc(N(C)c2nc(C)nc3c2CCC3)cc1 | 16.7% | 55.5% | 57.4% | 2.72% (active) | 6.41% (active) | -17% (active) | -26.7% (active) | 6.42% (active) | 14.4% | -64.9% (active) | 9.33% (active) | 5.51% (active) | 92.8% | 10% | 44.7% | 26.9% | 14.3% | -16.1% (active) | 5.22% (active) |  |
| CCN1CCN(c2nc(C)cc(N(CCCNc3ccnc4cc(Cl)ccc34)Cc3ccco3)n2)CC1 | 62.2% | 86.4% | 63.5% | 52.1% | 39.9% | 65.3% | 71.6% | 50.4% | 64.8% | -21.2% (active) | 55.5% | 8.16% (active) | -6.8% (active) | 11.6% | 48.5% | 55.7% | 51% | -63.5% (active) | -76% (active) | -2.43% (active) |
| COc1cccc(-c2nn(-c3ccccc3)cc2-c2ccnc(NCCCNS(=O)(=O)c3ccc(Cl)cc3)c2)c1 | 46.9% | 40.3% | 66.8% | 81.8% | 40.9% | 25.1% | 41.7% | 39.9% | 37.4% | 15.1% | 67.1% | 11.6% | 74.6% | 23.5% | 46.4% | 56.1% | 24.2% | 62.3% | 33.4% |  |
| CCN1CCN(C(=O)[C@@]2(C)CC[C@]3(C)CC[C@]4(C)C(=CC(=O)[C@@H]5[C@@]6(C)CC[C@H](OC7C[C@@H](O)[C@@H](O)C(C)O7)C(C)(C)[C@@H]6CC[C@]54C)[C@@H]3C2)CC1 (stereo partly drawn) | 45.2% | 26.3% | 37% | 26.9% | -79.5% (active) | 0.911% (active) | 38.6% | 12.5% | -60.5% (active) | 106% | 2.94% (active) | 8.78% (active) | 2.56% (active) | 6.15% (active) | 60.4% | 24.2% | -78% (active) | -59.2% (active) | -55.2% (active) | 14.8% |
| CCCCC[C@H]1C/C=C2/C(=O)C(Cl)=C[C@@H]2C/C=C\CCCC(=O)O1 | -34.5% (active) | -32.7% (active) | -74.2% (active) | -36.7% (active) | -16.6% (active) | -48.9% (active) | -73.1% (active) | -35.6% (active) | -73.4% (active) | -63.1% (active) | -83.1% (active) | 2.39% (active) | -35.2% (active) | -10.7% (active) | -90.9% (active) | -37.1% (active) | -35% (active) | -76.7% (active) | -52.8% (active) | -53.3% (active) |
| COc1cccc(-c2nn(-c3ccccc3)cc2-c2ccnc(NCCCN)c2)c1 | 60% | 78.7% | 78.5% | 47.9% | 27.9% | 32.3% | 83.4% | 68% | 52.1% | 26.1% | 75.6% | 16.8% | 70.2% | 33.7% | 51.5% | 64% | 44.7% | 49.8% | 26.1% |  |
| COC(=O)[C@]12CC[C@@H](C)[C@H](C)[C@@H]1C1=CC[C@@H]3[C@@](C)(CC#N)C4=C(C[C@@]3(C)[C@]1(C)CC2)OC[C@]4(C)C=O | -10.1% (active) | -37% (active) | 10.4% | -23.6% (active) | -57.1% (active) | 2.68% (active) | -6.43% (active) | -73.6% (active) | -19.3% (active) | -94% (active) | 5.07% (active) | 5.97% (active) | -16.9% (active) | -8.99% (active) | -85.1% (active) | 3.69% (active) | -30.6% (active) | -38.4% (active) | -1.53% (active) |  |
| COc1cccc(-c2nn(-c3ccccc3)cc2-c2ccnc(NCCNS(=O)(=O)c3ccc(Cl)cc3)c2)c1 | 32% | 41.8% | 63.8% | 53.5% | 32.9% | 7.77% (active) | 12.4% | 27.4% | 40.3% | 4.94% (active) | 52.7% | 11.7% | 50.3% | 19.3% | 29.8% | 45.7% | 21.7% | 54.1% | 28.6% |  |
| COC(=O)[C@]12CC[C@@H](C)[C@H](C)[C@@H]1C1=CC[C@@H]3[C@@]4(C)C[C@@H](OC(C)=O)[C@H](O)[C@@](C)(COC(C)=O)[C@@H]4[C@H](O)C[C@@]3(C)[C@]1(C)CC2 | -83.3% (active) | -57.8% (active) | -92.6% (active) | -84% (active) | -86.9% (active) | -67.4% (active) | -81.6% (active) | -86.2% (active) | -81.9% (active) | -81.3% (active) | -91.9% (active) | -10.7% (active) | -70.5% (active) | -68% (active) | -79.2% (active) | -71.9% (active) | -91.8% (active) | -85.1% (active) | -73.3% (active) |  |
| O=C1CNCCN1 | 96.4% | 97.1% | 106% | 114% | 105% | 105% | 90.9% | 93.4% | 100% | 122% | 107% | 101% | 104% | 97.9% | 98.5% | 107% | 97.4% | 95.8% | 105% |  |
| COC(=O)[C@]12CC[C@@H](C)[C@H](C)[C@@H]1C1=CC[C@@H]3[C@@]4(C)C[C@@H](O)[C@H](O)[C@@](C)(CO)C4=CC[C@@]3(C)[C@]1(C)CC2 | -57.8% (active) | -47.4% (active) | -84.7% (active) | -61% (active) | -63.4% (active) | -77.6% (active) | -2.22% (active) | -14.1% (active) | -74.1% (active) | -76.7% (active) | -41.4% (active) | -22.8% (active) | -74.8% (active) | -63.7% (active) | -88.3% (active) | -49.2% (active) | -83.3% (active) | -89.9% (active) | -68.1% (active) |  |
